High-throughput results from PubChem.
Dicer processing: inhibitors of Dicer pre-microRNA processing, primary screen, biochemical, cat-ELCCA, chemiluminescence; Endoribonuclease Dicer (Homo sapiens), Q9UPY3; cat-ELCCA pre-miR-21 Dicer processing; active compounds read high; z-score at 25 µM; 6% of 47,000 active; AID 1347074, 2019; in the data active means z-score above about 3, passing the limit was not always enough;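 further: higher signal means more uncleaved substrate so more Dicer inhibition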
A number is an active result. The full list was thinned out, with hits kept by preference.

For Cc1ccc(C(=O)Nc2cnc3cc(C)ccn3c2=O)cc1 the results were Dicer processing inactive.
Screening O=C(/C=C/c1cccs1)NC(=S)Nc1nc(-c2ccc(Cl)cc2)cs1 returned Dicer processing inactive.
For CCOCCOC(=O)C(C)Oc1ccc2c(=O)c(Oc3cc(C)c(Cl)c(C)c3)coc2c1 (configuration not stated) the results were Dicer processing inactive.
Cc1[nH]n(-c2ccccc2)c(=O)c1N=Nc1ccc(N2CCCCC2)cc1 was read as Dicer processing 3.6.
`CCCC(=O)N(c1ccc2oc(=O)sc2c1)S(=O)(=O)c1cc(OC)ccc1OC` gave Dicer processing inactive.
COc1ccccc1C(=O)N=S1CCN(S(=O)(=O)c2ccc(Cl)cc2)CC1 was read as Dicer processing inactive.
Screening CCOC(=O)C1CCN(S(=O)(=O)c2ccc(Br)cc2)CC1 returned Dicer processing inactive.
For O=C(O)COc1ccc(-c2nc3ccccc3s2)cc1 the results were Dicer processing inactive.
CCNC(=S)Nc1ccc(Cl)cc1Cl was read as Dicer processing inactive.
Oc1ccc(Cl)cc1C1=NN2C(C1)c1ccccc1OC2c1cccnc1 (configuration not stated) was read as Dicer processing inactive.
`CSc1ccc(C2C3=C(CC(C)(C)CC3=O)Nc3cc4c(cc32)OCO4)cc1` (configuration not stated) gave Dicer processing 5.1.
For CCn1c(SC)nc2ccccc2c1=O the results were Dicer processing inactive.
NC(N)=NC(N)=Nc1c(F)cccc1F was read as Dicer processing inactive.
Screening CSc1nc(-c2ccco2)nn1C(C)=O returned Dicer processing inactive.
Screening COc1ccc(-c2nnc3c4ccccc4c(C)nn23)cc1S(=O)(=O)N1CCCC1 returned Dicer processing 5.5.
`COc1ccc(CN2CCC(N3CCCCC3)CC2)cc1Br` gave Dicer processing 3.74.
For Cc1nc2c(Br)cc(Br)cc2c(=O)n1Cc1cccs1 the results were Dicer processing inactive.
For CN(C)/C=C/C(=O)c1ccc(Br)s1 the results were Dicer processing inactive.
`Nc1c(C(=O)Nc2ccccc2)oc2ccccc12` gave Dicer processing 5.38.
For O=C(CSc1ncn[nH]1)c1ccc(O)cc1O the results were Dicer processing inactive.
For O=C(Nc1nc2ccccc2n1CCN1CCCCC1)C1CCCCC1 the results were Dicer processing inactive.
Screening COc1ccc(C(=O)NNC(=O)c2scc(Br)c2OC)cc1 returned Dicer processing inactive.
For O=C(C1CCCCC1)N(c1ccc2oc(=O)sc2c1)S(=O)(=O)c1cccs1 the results were Dicer processing 3.7.
`Cc1nn2c3c(cnc2c1-c1ccc(F)cc1)C(=O)CC(c1ccc(F)cc1)C3` (configuration not stated) gave Dicer processing inactive.
`c1ccc(-c2cc3ccccc3[nH]2)cc1` gave Dicer processing inactive.
For COc1ccc(OC)c(C(=O)CC2(O)C(=O)Nc3ccc(Cl)cc32)c1 (configuration not stated) the results were Dicer processing inactive.
COc1ccc(-c2nc(Nc3nc4ccccc4o3)ncc2C#N)cc1 was read as Dicer processing inactive.
Screening O=C(c1cccnc1)N(c1ccc2oc(=O)sc2c1)S(=O)(=O)c1cccs1 returned Dicer processing 6.1.
CCOC(=O)Cc1[nH]nc2c1C(c1ccc(F)c(Oc3ccccc3)c1)C(C#N)=C(N)O2 (configuration not stated) was read as Dicer processing inactive.
Screening Cc1ccc(-n2c(=O)[nH]c3sc4c(c3c2=O)CCC(C)C4)cc1 (configuration not stated) returned Dicer processing inactive.
Screening CCSc1nnc2c(n1)OC(C)=Nc1ccccc1-2 returned Dicer processing inactive.
`OCC1OC(Nc2ccc(Cl)cc2)C(O)C(O)C1O` (configuration not stated) gave Dicer processing 3.4.
Screening Cc1ccc(S(=O)(=O)Nc2ccc3[nH]cc(Cl)c3c2)cc1 returned Dicer processing 3.1.
COc1ccc(C(=O)CSc2n[nH]c(-c3ccco3)n2)cc1 was read as Dicer processing inactive.
Screening CCOC(=O)c1c(NC(=O)c2cccs2)sc2c1CCCC2 returned Dicer processing inactive.
Screening O=C(O)COc1ccc(/C=C/c2nc(-c3ccccc3O)n(-c3ccccc3)n2)cc1 returned Dicer processing inactive.
For CN(C(=O)c1ccc2c(c1)CCO2)C(C)(C)C the results were Dicer processing inactive.
For COc1ccc(-c2c(N)n[nH]c2C)cc1OC the results were Dicer processing 4.9.
COc1ccc(C2Nc3ccc(C)cc3-c3cc(C)nn32)cc1OC (configuration not stated) was read as Dicer processing inactive.
`COc1ccc(NS(=O)(=O)c2ccc(F)cc2)cc1OC1CCCC1` gave Dicer processing inactive.
